Screening results deposited in PubChem by The Scripps Research Institute Molecular Screening Center.
MITF inh = MITF inhibitors, primary screen, biochemical, AlphaScreen, human | inhibition, % at 2.6 µM | actives 0.91% (n = 650,000) | AlphaScreen MITF homodimerization, bead proximity signal | AID 1259374, 2018 | Microphthalmia-associated transcription factor (Homo sapiens), O75030; in the data active = inhibition above about 50%
TEAD-YAP block = TEAD-YAP interaction inhibition, primary screen, TEAD-YAP interaction inhibitor project, luminescence, HEK-TIYL cells | TEAD-Gal4/YAP UAS-luciferase luminescence | inhibition, % at 9.12 µM | actives 1.4% (n = 640,000); in the data active = inhibition above about 32%
FBW7 activator = FBW7 E3 ligase activators, primary screen, biochemical, AlphaScreen, human. AID 1259310, 2017. F-box/WD repeat-containing protein 7 (Homo sapiens), Q969H0. normalized activity (activation), % at 26.1 µM. AlphaScreen FBW7–phospho-cyclin E peptide binding, activator screen. actives 0.13% (n = 650,000); in the data active = normalized activity above about 1.9%;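 note: purified mutant Fbw7 with reduced substrate affinity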
GPR151 ag = activators of human GPR151, primary screen, cell-based, PathHunter beta-arrestin, luminescence; G-protein coupled receptor 151 (Homo sapiens), Q8TDV0; activation, % at 11.2 µM; PathHunter beta-arrestin GPR151 cells; actives 1% (n = 650,000); in the data active = activation above about 4.9%
Target sequence (Q8TDV0 whole entry, looked up): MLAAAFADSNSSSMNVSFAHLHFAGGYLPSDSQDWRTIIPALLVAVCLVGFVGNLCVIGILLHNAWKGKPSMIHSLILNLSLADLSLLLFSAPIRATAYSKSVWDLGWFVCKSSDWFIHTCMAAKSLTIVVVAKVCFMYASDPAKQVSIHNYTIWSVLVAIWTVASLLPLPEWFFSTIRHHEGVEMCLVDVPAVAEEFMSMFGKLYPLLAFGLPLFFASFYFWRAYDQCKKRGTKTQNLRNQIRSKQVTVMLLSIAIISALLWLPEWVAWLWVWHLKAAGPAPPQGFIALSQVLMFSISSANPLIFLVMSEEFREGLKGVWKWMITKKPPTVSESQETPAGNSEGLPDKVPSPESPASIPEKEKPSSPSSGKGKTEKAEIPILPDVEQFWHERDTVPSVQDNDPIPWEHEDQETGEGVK
GPR151 confirm = GPR151 activators, triplicate retest, confirmation, cell-based, PathHunter beta-arrestin, luminescence. shares compounds with GPR151 ag. GPR151 PathHunter beta-arrestin cells, 90 min; % of EA-reagent control over plate median. activation, % at 11.2 µM. 6,700 tested, under 10 active. AID 1508609, 2020;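 active = mean percent activation across replicates above the confirmation screen cutoff of 4.91%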
GPR119 counter = GPR119 activators in beta-arrestin cells, counter-screen for GPR151 activator project, cell-based, PathHunter beta-arrestin, luminescence, triplicate | activation, % at 11.2 µM | actives 0.3% (n = 6,700) | shares compounds with GPR151 ag | 90 min; 0 = compound-well median, 100 = enzyme-acceptor control;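 active = mean percent activation in the counterscreen above 29.09%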;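 note: counterscreen on off-target GPR119 to flag nonselective hits from the GPR151 activator screen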
Each line names hits and unclear results; the compound was inactive in the other large screens (follow-up assays come after a bar, where shown). In the library only some 3.5% were active in any assay of this set; here they are far more common.

CC(Oc1ccc(C(C)(C)C)cc1)C(=O)NC1CCS(=O)(=O)C1 (stereo not given)	GPR151 ag 5.2 | GPR151 confirm inactive | GPR119 counter inactive
C=CCOc1ccc(CNC2CCCC2)cc1OC	GPR151 ag 5.7 | GPR151 confirm inactive | GPR119 counter inactive
CCN(CC)CCCn1c2c(c(SCC(=O)Nc3ccc(F)cc3)nc1=O)CCC2	none
O=C(Nc1cccc(C(F)(F)F)c1)Nc1nnc(N2CCCCCC2)s1	GPR151 ag 5.2 | GPR151 confirm inactive | GPR119 counter inactive
CC(C)N(CCNC1CCS(=O)(=O)C1)C(C)C (stereo not given)	GPR151 ag 8.4 | GPR151 confirm inactive | GPR119 counter inactive
CCCCOc1ccc(-c2nnc(-c3ccc(-c4ccccc4)cc3)o2)cc1	GPR151 ag 5.5 | GPR151 confirm inactive | GPR119 counter inactive
CCOc1ccc(NC(=O)Nc2cccc(OC)c2)c([N+](=O)[O-])c1	GPR151 ag 10 | GPR151 confirm inactive | GPR119 counter inactive
O=C(COc1ccc([N+](=O)[O-])cc1)Nc1cccc2cccnc12	GPR151 ag 5.9 | GPR151 confirm inactive | GPR119 counter inactive
CN(CCO)c1ccc(/C=N/NC(=O)c2cc3c(s2)CCCC3)cc1	GPR151 ag 6.2 | GPR151 confirm inactive | GPR119 counter inactive
CC(Sc1nnc(NC(=O)c2ccccc2)s1)c1nc2ccccc2c(=O)[nH]1 (stereo not given)	GPR151 ag 5.7 | GPR151 confirm inactive | GPR119 counter inactive
O=C(O)CCCCCN1C(=O)/C(=C/c2ccc(O)cc2)SC1=S	none
COc1ccc(OC)c(NC(=O)c2ccc(C)c(Br)c2)c1	GPR151 ag 7.9 | GPR151 confirm inactive | GPR119 counter inactive
N#CC1(C#N)CC(C=O)=C(N)C1(C#N)CC(=O)C12CC3CC(CC(C3)C1)C2 (stereo not given)	GPR151 ag 14 | GPR151 confirm inactive | GPR119 counter inactive
COc1c(C)cccc1C(=O)Nc1cccc(-c2nc3ncccc3o2)c1	GPR151 ag 7.4 | GPR151 confirm inactive | GPR119 counter inactive
COCc1cc(C)nc2sc3c(=O)n(-c4ccc(C(C)=O)cc4)nnc3c12	GPR151 ag 5.5 | GPR151 confirm inactive | GPR119 counter inactive
O=C(Nc1ccc(S(=O)(=O)NC2CCCCC2)cc1)Nc1cccc(Cl)c1	GPR151 ag 5.1 | GPR151 confirm inactive | GPR119 counter inactive
Cc1noc(C)c1-c1nc(NCCOc2ccccc2)c2ncn(CCN3CCCC3=O)c2n1	GPR151 ag 6.1 | GPR151 confirm inactive | GPR119 counter inactive
CC1CN(Cc2nc3c(c(=O)[nH]c(=O)n3C)n2Cc2cccc(Cl)c2)CC(C)O1 (stereo not given)	none
Cn1c(=O)c2c(nc(NCCCO)n2Cc2ccccc2)n(C)c1=O	none
Cc1cccc(NC(=O)C2CCCN2C(=O)OCc2ccccc2)c1 (stereo not given)	none
O=c1c2ccccc2[nH]c2cc(O)cc(O)c12	none
Cc1ccc2ccc(C(Nc3ccccn3)c3ccc([N+](=O)[O-])cc3)c(O)c2n1 (stereo not given)	none
COc1ccc(C2CC(=O)C3=C(C2)NC(C)=C(C(=O)OC2CCCC2)C3c2ccccc2OC)cc1OC (stereo not given)	none
CCNc1nc(NC(C)(C)C)nc(Oc2ccc(=O)[nH]n2)n1	GPR151 ag 5.1 | GPR151 confirm inactive | GPR119 counter inactive
COc1ccc(C(c2sc3nc(C)nn3c2O)N2CCOCC2)cc1 (stereo not given)	none
N#Cc1cccc(NC(=O)Cc2ccccc2)c1	GPR151 ag 7.6 | GPR151 confirm inactive | GPR119 counter inactive
COc1ccc(NC(=O)c2ccc3c(c2)C(=O)N(c2ccccc2OC)C3=O)c(OC)c1	none
c1ccc(Nc2nc(N3CCOCC3)nc3c2ncn3C2CCCCC2)cc1	none
CC(=O)N1CCN(Cc2ccccc2Br)CC1	GPR151 ag 7.9 | GPR151 confirm inactive | GPR119 counter inactive
Cc1sc2nc(C(C)C)n3c(=O)n(CC(=O)NCc4ccco4)nc3c2c1C	none
CCSc1nc2c(c(=O)n(C)c(=O)n2C)n1Cc1c(F)cccc1Cl	GPR151 ag 5.2 | GPR151 confirm inactive | GPR119 counter inactive
COc1cc(CN2CCOCC2)ccc1OCc1ccccc1	none
CC(C)(C)c1ccc(C(=O)NC(=S)Nc2cc(-c3nc4ncccc4o3)ccc2Cl)cc1	GPR151 ag 5.1 | GPR151 confirm inactive | GPR119 counter inactive
CSc1ccc(-c2c(C#N)c(N)n3c(nc4ccccc43)c2C#N)cc1	none
COc1ccc(NC(=O)CCCNC(N)=O)cc1NS(=O)(=O)c1ccc(F)cc1	none
O=c1/c(=C/c2cccc([N+](=O)[O-])c2)sc2nc(-c3ccc(F)cc3)nn12	none
CC(C)N(C)Cc1nnnn1CC(=O)NC1(c2ccccc2)CC1	GPR151 ag 8.3 | GPR151 confirm inactive | GPR119 counter inactive
CN(C)S(=O)(=O)c1ccc(C(=O)OCCCC(=O)c2ccc(F)cc2)cc1	GPR151 ag 11 | GPR151 confirm inactive | GPR119 counter inactive
CN1C(=O)c2ccc(C(=O)Nc3ccc(Br)cc3C(=O)O)cc2C1=O	GPR151 ag 7.9 | GPR151 confirm inactive | GPR119 counter inactive
O=C1N=c2ccc([N+](=O)[O-])cc2=C1c1sc(=Nc2ccccc2)n(-c2ccccc2)c1O	none
NC(=O)CCN(CCC(N)=O)S(=O)(=O)c1ccc(Br)cc1	none
Cc1ccccc1NCC(=O)N/N=C\c1ccco1	none
CC1CCN(C(=O)CC2(c3ccccc3Cl)CC(=O)N(C)C2=O)CC1 (stereo not given)	none
COc1ccc(N=Cc2c(N3CCOCC3)n(C)c3ccccc23)cc1	none
COc1cc(CN2CCN(S(=O)(=O)c3ccc(F)cc3)CC2)cc(OC)c1O	none
Cc1cc(-c2ccccc2)nc(N2CCC(C(=O)NCc3cccs3)CC2)n1	GPR151 ag 10 | GPR151 confirm inactive | GPR119 counter inactive
CCOC(=O)/C=C/c1ccco1	none
Cc1ccc(C(=O)CC2(O)C(=O)Nc3ccc(Cl)cc32)s1 (stereo not given)	none
